The values below come from PubChem BioAssay (NCATS).

Values without a mark were called inactive. The call rests on the fitted dose curve; in most records, active means well fitted curve in the direction sought with a large enough effect; inconclusive means small, poorly fitted or top-dose-only effect, or another doubt; inactive means no such curve, though single readings can be large or run the other way.

In the test the target is Thyrotropin receptor (Homo sapiens) (UniProt P16473). Kind of test: qHTS Assay for Antagonists of the Thyroid Stimulating Hormone Receptor (AID 488980). Further: 0% is about no effect. To be noted: TSHR-expressing cells, cAMP antagonist read-out; series mostly up to 57.5 µM; activity, negative = inhibition: at the top concentration. An excerpt: TSH is an alpha/beta heterodimeric glycoprotein hormone secreted from the anterior pituitary gland which belongs to the glycoprotein hormone family. The actions of TSH are mediated by a seven-transmembrane receptor, which upon TSH binding couples preferentially to the G-alpha (s) protein (Gs), resulting in activation of adenylate cyclase and increase in cyclic adenosine 3', 5' monophosphate (cAMP). The TSH receptor (THSR) is mainly expressed in thyroid follicular cells and regulates their growth and function. This cell based assay was conducted on a TSHR transfected HEK 293 cell line, measuring cAMP stimulation using antibody-based Homogeneous Time Resolved Fluorescence (HTRF).
Thyrotropin receptor (Homo sapiens), sequence (P16473 whole entry, looked up): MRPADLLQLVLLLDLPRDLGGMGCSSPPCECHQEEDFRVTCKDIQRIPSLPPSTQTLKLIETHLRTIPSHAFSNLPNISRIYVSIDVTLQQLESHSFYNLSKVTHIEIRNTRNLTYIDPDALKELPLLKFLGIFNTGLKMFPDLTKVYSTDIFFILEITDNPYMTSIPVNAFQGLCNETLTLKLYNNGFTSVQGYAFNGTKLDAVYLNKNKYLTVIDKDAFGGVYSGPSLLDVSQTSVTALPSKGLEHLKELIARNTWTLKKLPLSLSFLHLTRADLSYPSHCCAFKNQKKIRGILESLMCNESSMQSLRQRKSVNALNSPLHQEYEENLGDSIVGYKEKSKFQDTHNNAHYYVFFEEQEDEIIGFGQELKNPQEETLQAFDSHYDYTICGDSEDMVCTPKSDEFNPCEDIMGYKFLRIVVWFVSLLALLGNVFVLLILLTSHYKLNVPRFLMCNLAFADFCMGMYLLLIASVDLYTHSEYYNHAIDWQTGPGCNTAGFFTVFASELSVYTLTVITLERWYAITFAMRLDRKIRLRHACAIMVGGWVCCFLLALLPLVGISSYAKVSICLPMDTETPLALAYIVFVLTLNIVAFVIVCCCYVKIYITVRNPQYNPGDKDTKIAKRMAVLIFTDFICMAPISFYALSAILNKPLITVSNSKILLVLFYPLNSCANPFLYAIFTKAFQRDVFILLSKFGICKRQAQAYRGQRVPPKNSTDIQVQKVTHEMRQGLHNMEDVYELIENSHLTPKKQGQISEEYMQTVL
Our goal is to identify small molecules that will inhibit (antagonize) the thyroid-stimulating hormone receptor (TSHR), a member of the 7 transmembrane-spanning receptor (7TMR) family of cell surface receptors. TSHR-mediated hyperthyroidism is important in thyroid pathology. The development of small molecule antagonists of TSHR may lead to therapeutic approaches for TSHR-mediated hyperthyroidism caused by constitutively activating mutations or stimulating auto-antibodies associated with Graves' disease. Graves' disease is the leading cause of hyperthyroidism and is caused by autoantibodies that stimulate TSHR (TsAbs) causing thyroid growth and unregulated overproduction of thyroid hormones and existing treatments have liabilities (agranulocytosis). In addition, TSHRs are known to be expressed in multiple extrathyroidal tissues including bone, brain, kidney, testis, fat and cells of the immune system but the role of the TSHR in these tissues is not clear. Therefore, TSHR antagonists/inverse agonists could be used as probes of extrathyroidal TSHR function. Finally, TSHR inverse agonists, which are a subclass of antagonists that inhibit agonist-independent (or basal or constitutive) TSHR signaling, could be used to inhibit TSH-independent signaling in patients with recurrent or metastatic thyroid cancer who are receiving thyroid hormone to suppress TSH.
An anti cAMP antibody contains a fluorescent cryptate tag (excitation 337 nm; emission 620 nm) and the acceptor is cAMP-d2 (excitation 620 nm; emission 665 nm). When antibody and cAMP-d2 interact and are excited by a 337 nm light, a FRET occurs resulting in emission at 665 nm. The assay is competition between cAMP-d2 and cAMP (from the cell lysate). The homogeneous protocol allows for one step dispense after stimulation that is automation friendly.
Step, Parameter, Value, Description
1, Cells, 3 uL, 2000 TSHR freshly harvested cells/well 1536 TC treated White solid bottom plate (Cells resuspended in 10 mM HEPES buffered HBSS and 70 uM RO 20-1724)
2, Compound, 23 nL, Libraries and controls
3, Compound, 1 uL, EC80 TSH (4 nM final)
5, Reagent, 2 uL, cAMP antibody diluted 1:20 in lysis buffer
6, Time, 30 minutes, Room temperature
7, Detector, HTRF settings, Viewlux
A general note: Quantitative high-throughput screening tests each substance at several concentrations.
Consider `C[N+](C)(C)CCCCCCCCCC[N+](C)(C)C`, for which the “activity, negative = inhibition” value is -1.25%. On to `CCOC(=O)C1=C(C)NC(C)=C(C(=O)OC)C1c1cccc(Cl)c1Cl` (stereo not given), for which the “activity, negative = inhibition” value was -3.06%. Regarding `c1ccc2c(c1)CCCC2C1=NCCN1` (stereo not given), the “activity, negative = inhibition” value is -1.49%. In the case of `COc1ccc(CCN(C)CCCC(C#N)(c2cc(OC)c(OC)c(OC)c2)C(C)C)cc1OC` (stereo not given), the “activity, negative = inhibition” value was -2.21%. As to `CCOC(=O)C1=C(C)NC(C)=C(C(=O)OC)C1c1cccc([N+](=O)[O-])c1` (stereo not given), the “activity, negative = inhibition” value is -0.0235%. `Cc1ccc(Cl)c(Nc2ccccc2C(=O)O)c1Cl`: the “activity, negative = inhibition” value was -0.874%. Regarding `Cc1nc2sccn2c(=O)c1CCN1CCC(=C(c2ccc(F)cc2)c2ccc(F)cc2)CC1`, the “activity, negative = inhibition” value is -0.102%. For the compound `COc1ccc([C@@H]2Sc3ccccc3N(CCN(C)C)C(=O)[C@@H]2OC(C)=O)cc1`, the “activity, negative = inhibition” value is -0.595%. Consider `NC(N)=NC(=O)Cc1c(Cl)cccc1Cl`, for which the “activity, negative = inhibition” value was -0.432%. In the case of `CSc1ccc(C(=O)c2[nH]c(=O)[nH]c2C)cc1` it was -1.42%. In the case of `CCN1CCC[C@H]1CNC(=O)c1c(O)c(Cl)cc(Cl)c1OC` it was -0.251%; in that of `NC(=O)c1ncn([C@@H]2O[C@H](CO)[C@@H](O)[C@H]2O)c1O`, -0.094%. Turning to `CNCCC(Oc1ccccc1OC)c1ccccc1` (stereo not given), the “activity, negative = inhibition” value was 0.0081%.

In the case of `Cc1scc2c1N(C(=O)CN1CCN(C)CC1)c1ccccc1NC2=O`, the “activity, negative = inhibition” value is -0.837%. The value for `CNC1(C)C2CCC(C2)C1(C)C` (stereo not given) was -0.169%. As to `O=C(CCCN1CCC(O)(c2cccc(C(F)(F)F)c2)CC1)c1ccc(F)cc1`, the “activity, negative = inhibition” value is -1.63%. `CN(C)CC/C=C1\c2ccccc2COc2ccccc21`: the “activity, negative = inhibition” value was -0.274%.

Consider `CN=C(NC#N)NCCSCc1nc[nH]c1C`, for which the “activity, negative = inhibition” value is -0.841%. The value for `CN(C)CCOC(=O)COc1ccc(Cl)cc1` was -1.79%; that for `CCc1c(C)[nH]c2c1C(=O)C(CN1CCOCC1)CC2` (stereo not given) was -0.947%; that for `CN1CCN(CC(=O)N2c3ccccc3C(=O)Nc3cccnc32)CC1` was -1.41%. The value for `COC(=O)[C@@H](N)Cc1ccc(O)c(O)c1` was -0.791%; that for `COc1cc2c(cc1OC)-c1cc(=Nc3c(C)cc(C)cc3C)n(C)c(=O)n1CC2` was 0.512%.

Take `CCN(Cc1ccncc1)C(=O)C(CO)c1ccccc1` (stereo not given): the “activity, negative = inhibition” value is -1.15%. Take `COC(=O)[C@H]1[C@H]2C[C@@H]3c4[nH]c5cc(OC)ccc5c4CCN3C[C@H]2C[C@@H](OC(=O)c2cc(OC)c(OC)c(OC)c2)[C@@H]1OC`: the “activity, negative = inhibition” value was -0.756%. Take `NC/C=C/C(=O)O`: the “activity, negative = inhibition” value is -0.094%. Take `NC(N)=N/N=C/c1c(Cl)cccc1Cl`: the “activity, negative = inhibition” value is 0.0078%.

For `CC(C(=O)O)c1ccc(CC2CCCC2=O)cc1` (stereo not given), the “activity, negative = inhibition” value is -0.54%. Turning to `CCCCNc1c(C(=O)OCC)c(C)nc2c1cnn2CC`, the “activity, negative = inhibition” value is -1.03%. For `CC1=C(C)C(=O)C(CCCCC#CCCCC#CCO)=C(C)C1=O`, the “activity, negative = inhibition” value was 0.564%. For the compound `COc1cc(C(=O)OCCCN2CCCN(CCCOC(=O)c3cc(OC)c(OC)c(OC)c3)CC2)cc(OC)c1OC`, the “activity, negative = inhibition” value is -1.8%.

With `CC(=O)OC(C)C[N+](C)(C)C` (stereo not given), the “activity, negative = inhibition” value is -0.0513%.

`Cc1cc(C)c(/C=C2\C(=O)Nc3ccccc32)[nH]1`: the “activity, negative = inhibition” value is -1.73%. Turning to `CCn1ccnc1CC1COc2ccccc2O1` (stereo not given), the “activity, negative = inhibition” value was 0.0719%. The value for `Brc1c(NC2=NCCN2)ccc2nccnc12` was -2.35%; that for `CCCCCN(CCCCC)C(=O)C(CCC(=O)O)NC(=O)c1ccc(Cl)c(Cl)c1` (stereo not given) was -1.08%; that for `CC[N+](C)(C)c1cccc(O)c1` was -0.825%.

On to `CCCC(C(=O)OCCN(CC)CC)(c1ccccc1)c1ccccc1`, for which the “activity, negative = inhibition” value was 0.384%. The value for `CC(N=C(NC#N)Nc1ccncc1)C(C)(C)C` (stereo not given) was -1.22%; that for `c1cc(CN2CCCCC2)cc(OCCCNc2nc3ccccc3s2)c1` was -2.37%.
